# In PubChem BioAssay:
# Values joined by “and” are separate entries in the source; they are usually repeats but may differ in a detail not shown here. Equal values may be shown once. Active and inactive are the calls of the source.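 Rule for the calls, unless noted: active = mean z-score across replicates of 1.96 or higher in either the MELAS or the Rieske mutant cell line; inactive = the rest.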 *1 amine or outer side, *2 acyl side, *3 side chain or, on linkers, in order; H or OH if unused. Where a SMILES comes first, the peptide text is derived from it. Bridges are numbered along the chain shown (N, C = ends). [ ]: non-standard residue; d: D form. The star is where a group is joined. ξ: configuration not given here. pTerphenylCO(4''-OnC5H11) = CCCCCOc1ccc(-c2ccc(-c3ccc(C(=O)*)cc3)cc2)cc1; ξOrn(4,5-diOH) = O=C(C(CC(O)C(O)N[*:3])N[*:1])[*:2]; ξhTyr(βξ-OH,γξ-OH) = NC(C(=O)O)C(O)C(O)c1ccc(O)cc1; ξPro(3ξ-OH,4ξ-Me) = CC1CNC(C(=O)O)C1O; Hyp = O=C(O)[CH]1C[CH](O)CN1
# Experiments:
# [1] = viability loss with induced miR-34 in A549 – imaging, A549 dox-inducible miR-34, nuclei and caspase counts, primary screen (AID 1347080;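 active = compounds whose cell count with miR-34 switched on is under 0.7 times the count with it off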); settings: A549 miR-34 inducible, Hoechst nuclei count, 48 h
# [2] = MELAS cybrid and Rieske KO viability enhancers – cell-based, MELAS cybrids, Rieske KO mouse fibroblasts, CellTiter-Glo, primary screen (AID 1508586); settings: low glucose;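 note: z relative to plate mean and SD of compound and empty wells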
# [3] = stronger effect = lower value, cell number ratio, induced over uninduced
# [4] = measured here: relative caspase fold change +Dox/-Dox
# [5] = measured here: total cells with miR-34 induction, stronger effect = lower value
# [6] = measured here: total cells without miR-34 induction
# [7] = MELAS cybrid survival, CellTiter-Glo 48 h, stronger effect = higher value
# [8] = Rieske KO mouse fibroblast survival, CellTiter-Glo 72 h
# Note: test concentration not given here.
Structure (SMILES),"fold change [1, 3]","fold change [1, 4]","cell count [1, 5]","cell count [1, 6]","z-score [2, 7]","z-score [2, 8]"
COc1cc(F)c(F)c(Nc2ccc(I)cc2F)c1NS(=O)(=O)C1(CC(O)CO)CC1 (configuration not stated),0.923 (inactive),0.76,2970,3220,-0.764 (inactive),-0.645
CNC1C(O)C(NC)[C@H]2O[C@@]3(O)C(=O)CC(C)O[C@H]3O[C@@H]2C1O (some centres not stated),1.01 (inactive),0.997,9590,9460,-0.277 (inactive),0.762
"CCCCCOc1ccc(-c2ccc(-c3ccc(C(=O)NC4CC(O)C(O)NC(=O)C5C(O)C(C)CN5C(=O)C(C(C)O)NC(=O)C(C(O)C(O)c5ccc(O)cc5)NC(=O)C5CC(O)CN5C(=O)C(C(C)O)NC4=O)cc3)cc2)cc1 (stereo not drawn) ({pTerphenylCO(4''-OnC5H11)}-[ξOrn(4,5-diOH)]T[Hyp][ξhTyr(βξ-OH,γξ-OH)]T[ξPro(3ξ-OH,4ξ-Me)]; lactam 1-C; configuration not given here)",0.963 (inactive),0.515,5590,5810,0.0456 (inactive),-0.136
CCOC(=O)C(CCc1ccccc1)NC(C)C(=O)N1Cc2ccccc2CC1C(=O)O (configuration not stated),0.963 (inactive),1.71,8090,8400,0.0216 (inactive),-0.419
COC1CC2CCC(C)[C@@](O)(O2)C(=O)C(=O)N2CCCCC2C(=O)OC(C(C)CC2CCC(OCCO)C(OC)C2)CC(=O)C(C)C=C(C)C(O)C(OC)C(=O)C(C)CC(C)C=CC=CC=C1C (some centres not stated),1.03 (inactive),1,4550,4420,0.115 (inactive),1.87
Cc1ccc(C(=O)N(CCCN)C(c2nc3cc(Cl)ccc3c(=O)n2Cc2ccccc2)C(C)C)cc1 (configuration not stated),0.993 (inactive),0.877,1340,1350,0.859 (inactive),-0.608
COC(=O)C1=COC(OC2OC(CO)C(O)C(O)C2O)[C@H]2C(CO)=CC[C@H]12 (some centres not stated),0.942 (inactive),0.842,7570,8040,-0.247 (inactive),-0.0973
CNC(C)C(=O)NC(C(=O)N1CCCC1C(=O)Nc1snnc1-c1ccccc1)C1CCCCC1 (configuration not stated),0.982 (inactive),0.55,8360,8510,-0.276 (inactive),-0.145
CC1=C(CC(=O)O)c2cc(F)ccc2C1=Cc1ccc(S(C)=O)cc1 (configuration not stated),0.878 (inactive),0.667,7920,9010,-0.193 (inactive),0.691
Cc1cc(=O)oc2c(C=O)c(O)ccc12,0.88 (inactive),0.552,8210,9320,-0.241 (inactive),0.915
COC1C[C@H]2CCC(C)[C@@](O)(O2)C(=O)C(=O)N2CCCC[C@H]2C(=O)OC(C(C)CC2CCC(OC(=O)C(C)(CO)CO)C(OC)C2)CC(=O)C(C)C=C(C)C(O)C(OC)C(=O)C(C)CC(C)C=CC=CC=C1C (some centres not stated),1.08 (inactive),0.974,3980,3690,0.432 (inactive),0.402
CC1(C)CCC[C@@]2(C)[C@H]3CC(=O)O[C@]3(C)CC[C@@H]12,0.913 (inactive),0.659,9360,10200,-0.354 (inactive),1.06
CC(NC(=O)C(Cc1ccccc1)NC(=O)OCc1ccccc1)C(=O)CF (configuration not stated),0.911 (inactive),0.415,8780,9640,-0.389 (inactive),-0.551
CC(=O)OCC(=O)[C@]12N=C(C)O[C@@H]1C[C@H]1[C@@H]3CCC4=CC(=O)C=C[C@]4(C)[C@@H]3C(O)C[C@@]12C (some centres not stated),0.954 (inactive),1.27,5010,5250,-0.0832 (inactive),-0.272
CC(=O)OC1C(=O)[C@]2(C)C(O)CC3OC[C@@]3(OC(C)=O)C2C(OC(=O)c2ccccc2)[C@]2(O)CC(OC(=O)C(O)C(NC(=O)c3ccccc3)c3ccccc3)C(C)=C1C2(C)C (some centres not stated),0.984 (inactive),0.702,1360,1380,1.51 (inactive),0.434
CC1C[C@H]2[C@@H]3CCC4=CC(=O)C=C[C@]4(C)[C@]3(F)C(O)C[C@]2(C)[C@]1(O)C(=O)CO (some centres not stated),0.886 (inactive) and 0.91 (inactive),0.577 and 0.802,5440 and 5070,6140 and 5570,-0.338 (inactive) and -0.534 (inactive),0.031 and -0.0341

Structure (SMILES),"fold change [1, 3]","fold change [1, 4]","cell count [1, 5]","cell count [1, 6]","z-score [2, 7]","z-score [2, 8]"
CC(=O)[C@H]1CC[C@H]2[C@@H]3C=CC4=CC(=O)CC[C@@]4(C)[C@H]3CC[C@]12C,0.894 (inactive),0.952,7680,8580,-0.0223 (inactive),-0.212
N#CSc1cc(SC#N)c(N)nc1N,1.07 (inactive),0.703,1940,1820,-0.481 (inactive),-2.9
Cc1ccc(S(=O)(=O)c2ccc([N+](=O)[O-])o2)cc1,1.58 (inactive),0.353,1860,1180,-1.09 (inactive),-6.94
C#CCNC1CCc2ccccc21 (configuration not stated),1.01 (inactive),0.344,8040,7960,-0.195 (inactive),-0.00726
O=C(C=CC=Cc1ccc2c(c1)OCO2)N1CCCCC1,1 (inactive),0.989,9240,9240,-0.417 (inactive),0.823
[K+],0.939 (inactive),0.429,7790,8290,0.0668 (inactive),0.0929
CC(=O)OCC(=O)[C@]12OC(C)(C)OC1C[C@H]1[C@@H]3CC(F)C4=CC(=O)C=C[C@]4(C)[C@]3(F)C(O)C[C@@]12C (some centres not stated),0.819 (inactive),1.14,5400,6590,-0.325 (inactive),-0.647
Cc1ccc(NCCCc2ccccc2)c(N)c1,0.882 (inactive),0.496,7500,8510,-0.425 (inactive),0.263
COC(=O)C=CC(=O)OC,0.917 (inactive),0.928,10100,11000,-0.336 (inactive),0.844
O=C(NCCO)c1cccc(-c2cc(Nc3ccc(OC(F)(F)F)cc3)ncn2)c1,0.847 (inactive),0.626,7400,8740,-0.469 (inactive),0.943
CC(C)N(CC1OC(n2cnc3c(N)ncnc32)C(O)C1O)C1CC(CCc2nc3ccc(C(C)(C)C)cc3[nH]2)C1 (configuration not stated),0.923 (inactive),0.796,8950,9700,-0.166 (inactive),-0.146
NC(Cc1cc(I)c(Oc2cc(I)c(O)c(I)c2)c(I)c1)C(=O)O (configuration not stated),0.891 (inactive),1.04,8130,9130,-0.238 (inactive),-1.06
CC1CC(C(=O)O)C2CC[C@]3(C)C(=CC[C@H]4[C@@]5(C)CCC(O)C(C)(C)[C@@H]5CC[C@]43C)[C@H]2C1C (some centres not stated),0.867 (inactive),0.88,8220,9470,-0.234 (inactive),0.804
CCCC1CC(C(=O)NC(C(C)O)[C@@H]2OC(SC)C(O)C(O)C2O)N(C)C1 (some centres not stated),0.883 (inactive),0.66,9270,10500,-0.388 (inactive),-0.162
CC1CCO[C@H]2Cn3cc(C(=O)NCc4ccc(F)cc4F)c(=O)c(O)c3C(=O)N12 (some centres not stated),1 (inactive),0.731,8400,8370,-0.34 (inactive),0.66
Cn1c(=O)cc(N2CCCC(N)C2)n(Cc2cc(F)ccc2C#N)c1=O (configuration not stated),0.894 (inactive),0.61,8440,9440,-0.335 (inactive),1.48
